Reference: PubChem BioAssay (EPA / NIEHS)
The source made the active and inactive calls. The calls were made as follows: active = hit-call score of the fitted dose curve at least 0.9, where 1 is the maximum; inactive = score below 0.9.

How the values were obtained:
[1] = molecular target: Transcription factor E2F1 (Homo sapiens) (UniProt Q01094); assay: ATG_E2F_CIS: Attagene CIS-FACTORIAL HepG2 Assay for human E2F Transcription Factor 1 (AID 2282935); settings: HepG2 Attagene cis-reporter, E2F reporter RNA transcripts; actives raise or lower the signal
In short: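 Measures reporter transcript levels via RT-PCR with capillary electrophoresis detection in HepG2 cells harboring cis-regulated reporter units; 24 h post-dose; bidirectional curve fitting with DMSO as baseline.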

[2] = ATG_E_Box_CIS: Attagene CIS-FACTORIAL HepG2 Assay for human Enhancer Box (E-box) (AID 2282936); settings: HepG2 E-box cis-reporter transcription, actives raise or lower the signal
In short: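 First, HepG2 cells receive multiple cis-regulated reporter constructs by transient transfection. Next, chemicals are applied for 24 h. Finally, reporter mRNA is quantified via RT-PCR and capillary electrophoresis, with DMSO as baseline.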

[3] = ATG_M_61_CIS: Attagene CIS-FACTORIAL HepG2 Assay for M61 Transcription Factor (Internal Marker) (AID 2282937); settings: HepG2 Attagene CIS-FACTORIAL M61 internal marker reporter; actives raise or lower the signal
In short: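 HepG2 cells transiently transfected with multiplexed cis-promoter reporter units reporting endogenous transcription factor activity, measured 24 h after dosing. Reporter mRNA quantified by RT-PCR and capillary electrophoresis; bidirectional fit against DMSO baseline.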

[4] = ATG_M_19_CIS: Attagene CIS-FACTORIAL HepG2 Assay for M19 Transcription Factor (Internal Marker) (AID 2282939); settings: HepG2 Attagene CIS-FACTORIAL M19 internal marker reporter; actives raise or lower the signal
In short: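 Signals come from fluorescence of labelled reporter-specific PCR fragments resolved by capillary electrophoresis, following 24 h treatment of HepG2 cells transfected with cis-promoter reporter units; activity was fitted in both directions relative to DMSO.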

[5] = ATG_ERE_CIS: Attagene CIS-FACTORIAL HepG2 Assay for Estrogen Response Element (ERE) (AID 2282940); settings: HepG2 ERE cis-reporter, Attagene RNA transcript; actives raise or lower the signal
In short: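 Fluorescence of capillary-separated, FAM-labelled reporter cDNA fragments indicates reporter mRNA levels in HepG2 cells exposed to chemicals for 24 h. Transient transfection with cis-regulated units; data fitted in both directions against DMSO.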

[6] = ATG_Ets_CIS: Attagene CIS-FACTORIAL HepG2 Assay for human Erythroblast Transformation Specific (ETS) (AID 2282941); settings: HepG2 ETS cis-reporter transcription, actives raise or lower the signal
In short: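 HepG2 cells transiently transfected with cis-promoter reporter transcription units were dosed for 24 h; reporter mRNA was measured by RT-PCR, 6-FAM primer extension, HpaI digestion and capillary electrophoresis, with bidirectional fitting against DMSO baseline.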

[7] = molecular target: Hepatocyte nuclear factor 3-beta (Homo sapiens) (UniProt Q9Y261); assay: ATG_FoxA2_CIS: Attagene CIS-FACTORIAL HepG2 Assay for human Forkhead box A2 (FOXA2) (AID 2282942); settings: HepG2 cis-reporter transcription factor activity, 24 h; actives raise or lower the signal
In short: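 HepG2 transiently transfected with a multiplexed cis-promoter reporter library read endogenous FOXA2 activity. After 24 h compound exposure, reporter mRNA was quantified by RT-PCR, HpaI digestion and capillary electrophoresis. Bidirectional fit against DMSO.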

[8] = ATG_FoxO_CIS: Attagene CIS-FACTORIAL HepG2 Assay for human Forkhead box O (FoxO) (AID 2282943); settings: HepG2 Attagene cis-reporter, FoxO element, mRNA; actives raise or lower the signal
In short: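 HepG2 cells transiently transfected with cis-element-driven reporter units report endogenous FoxO activity. After 24 h chemical exposure, reporter mRNA quantified by RT-PCR, fluorescent labeling, HpaI digestion and capillary electrophoresis; bidirectional fit versus DMSO.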

[9] = ATG_GATA_CIS: Attagene CIS-FACTORIAL HepG2 Assay for human GATA Binding Protein (AID 2282944); settings: HepG2 GATA cis-element reporter, Attagene multiplex mRNA; actives raise or lower the signal
In short: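 After transfecting HepG2 cells with multiple cis-regulated reporter units, chemicals are dosed for 24 h; isolated RNA undergoes RT-PCR and fluorescent labeling before capillary electrophoresis, with activity expressed against DMSO.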

[10] = ATG_GLI_CIS: Attagene CIS-FACTORIAL HepG2 Assay for human Zinc Finger Protein GLI1 (AID 2282945); settings: HepG2, Attagene cis-factorial reporter mRNA, GLI element; actives raise or lower the signal
In short: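 Transiently transfected HepG2 cells report endogenous transcription factor activity via cis-element-driven reporter units. After 24 h compound exposure, reporter mRNA was measured by RT-PCR with capillary electrophoresis; bidirectional fitting against DMSO baseline.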

[11] = molecular target: Bile acid receptor (Homo sapiens) (UniProt Q96RI1); assay: ATG_IR1_CIS: Attagene CIS-FACTORIAL HepG2 Assay for human Nuclear Receptor Subfamily 1 Group H Member 4 (NR1H4), IR1 submotif (AID 2282946); settings: IR1 reporter transcription, actives raise or lower the signal
In short: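 HepG2 cells transiently transfected with multiple cis-promoter-driven reporter units to measure endogenous transcription factor activity; 24 h exposure. Reporter mRNA read by RT-PCR, FAM labelling, HpaI digestion and capillary electrophoresis. Bidirectional fit versus DMSO.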

[12] = ATG_ISRE_CIS: Attagene CIS-FACTORIAL HepG2 Assay for human Interferon Regulatory Factor 1 (IRF1) binding to an Interferon-Stimulated Response Element (ISRE) (AID 2282948); settings: HepG2 ISRE cis-reporter (Attagene), mRNA transcription readout; actives raise or lower the signal
In short: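 HepG2 cells transiently transfected with multiplexed cis-promoter reporter units; after 24 h compound exposure, reporter mRNA quantified by RT-PCR, FAM labelling, HpaI digestion and capillary electrophoresis. Bidirectional fit versus DMSO baseline.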

[13] = ATG_M_32_CIS: Attagene CIS-FACTORIAL HepG2 Assay for M32 Transcription Factor (Internal Marker) (AID 2282949); settings: HepG2 Attagene cis-factorial M32 reporter, mRNA; actives raise or lower the signal;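 also: background control marker of the multiplexed CIS panel rather than a real target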
In short: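 Following 24 h chemical exposure of HepG2 cells transiently expressing cis-promoter reporter constructs, reporter transcript levels were determined by RT-PCR with fluorescent labelling and capillary electrophoresis, then fitted bidirectionally against DMSO.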

[14] = molecular target: Hepatocyte nuclear factor 6 (Homo sapiens) (UniProt Q9UBC0); assay: ATG_HNF6_CIS: Attagene CIS-FACTORIAL HepG2 Assay for human Hepatocyte Nuclear Factor 6 (HNF6) (AID 2282952); settings: HepG2 Attagene cis-factorial HNF6 reporter transcription; actives raise or lower the signal
In short: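 Transiently transfected HepG2 cells expressing cis-regulated reporter transcription units were exposed to chemical for 24 h in a 24-well format. Reporter transcript abundance was determined by fluorescence capillary electrophoresis.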

[15] = molecular target: Heat shock factor protein 1 (Homo sapiens) (UniProt Q00613); assay: ATG_HSE_CIS: Attagene CIS-FACTORIAL HepG2 Assay for human Heat Shock Transcription Factor 1 (HSE) (AID 2282953); settings: HepG2 HSE cis-reporter, Attagene RNA transcription; actives raise or lower the signal
In short: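 Endogenous transcription factor activity captured via cis-promoter reporter units transfected into HepG2; treatment lasted 24 h. Fluorescence intensity of reporter fragments analysed with bidirectional curve fitting, DMSO baseline.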

[16] = ATG_MRE_CIS: Attagene CIS-FACTORIAL HepG2 Assay for human Metal Responsive Element (MRE) (AID 2282954); settings: HepG2 MRE cis-reporter transcription, Attagene multiplex; actives raise or lower the signal
In short: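 Fluorescent reporter fragments separated by capillary electrophoresis give mRNA induction for the MRE unit after 24 h treatment of transfected HepG2 cells. Endogenous transcription-factor activity is read; DMSO serves as negative control and baseline.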

[17] = ATG_EGR_CIS: Attagene CIS-FACTORIAL HepG2 Assay for human Early Growth Response 1 (EGR1) (AID 2282938); settings: HepG2 Attagene CIS-FACTORIAL EGR reporter mRNA; actives raise or lower the signal
In short: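 HepG2 cells transiently transfected with cis-element-driven multiplexed reporter units, dosed for 24 h. EGR1-element reporter mRNA quantified by RT-PCR, 6-FAM labelling, HpaI digestion and capillary electrophoresis; bidirectional fit versus DMSO.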

[18] = ATG_GRE_CIS: Attagene CIS-FACTORIAL HepG2 Assay for human Glucocorticoid Response Elements (GRE) (AID 2282947); settings: HepG2 GRE cis-reporter, Attagene multiplex mRNA; actives raise or lower the signal
In short: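 Endogenous transcription factor activity is read through cis-element reporter constructs transiently transfected into HepG2 cells. After 24 h treatment, labelled RT-PCR products are resolved by capillary electrophoresis; DMSO sets baseline for bidirectional curve fitting.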

[19] = ATG_M_06_CIS: Attagene CIS-FACTORIAL HepG2 Assay for M06 Transcription Factor (Internal Marker) (AID 2282950); settings: HepG2 Attagene CIS-FACTORIAL M06 internal marker reporter; actives raise or lower the signal
In short: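 HepG2 liver cells, 24 h exposure. Reporter transcripts from transfected cis-element constructs quantified by RT-PCR/capillary electrophoresis fluorescence. Bidirectional curve fit against DMSO.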

[20] = molecular target: Hypoxia-inducible factor 1-alpha (Homo sapiens) (UniProt Q16665); assay: ATG_HIF1a_CIS: Attagene CIS-FACTORIAL HepG2 Assay for human Hypoxia Inducible Factor 1 (HIF1A) (AID 2282951); settings: HepG2 Attagene cis-factorial HIF1a reporter transcription; actives raise or lower the signal
In short: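 HepG2 cells transiently transfected with multiple cis-regulated reporter transcription units measure endogenous transcription factor activity. After 24 h exposure, reporter mRNA is quantified by RT-PCR with 6-FAM labelling, HpaI digestion and capillary electrophoresis. Bidirectional fitting against DMSO.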

Measured: outcome

Chain of Hepatocyte nuclear factor 3-beta (Homo sapiens) (Q9Y261 whole entry, looked up): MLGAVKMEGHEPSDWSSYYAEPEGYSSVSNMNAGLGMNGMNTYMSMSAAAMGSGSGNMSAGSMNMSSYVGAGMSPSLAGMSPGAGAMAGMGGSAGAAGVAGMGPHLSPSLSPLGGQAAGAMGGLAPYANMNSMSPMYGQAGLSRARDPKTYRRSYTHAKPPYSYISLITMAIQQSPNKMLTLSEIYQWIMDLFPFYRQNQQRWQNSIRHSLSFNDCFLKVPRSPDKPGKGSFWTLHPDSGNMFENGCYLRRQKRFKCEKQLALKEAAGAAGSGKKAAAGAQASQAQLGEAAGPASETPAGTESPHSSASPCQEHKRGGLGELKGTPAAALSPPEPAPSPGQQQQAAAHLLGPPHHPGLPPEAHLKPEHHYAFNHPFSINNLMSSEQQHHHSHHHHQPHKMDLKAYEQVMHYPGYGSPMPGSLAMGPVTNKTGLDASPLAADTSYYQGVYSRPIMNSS
Chain of Hepatocyte nuclear factor 6 (Homo sapiens) (Q9UBC0 whole entry, looked up): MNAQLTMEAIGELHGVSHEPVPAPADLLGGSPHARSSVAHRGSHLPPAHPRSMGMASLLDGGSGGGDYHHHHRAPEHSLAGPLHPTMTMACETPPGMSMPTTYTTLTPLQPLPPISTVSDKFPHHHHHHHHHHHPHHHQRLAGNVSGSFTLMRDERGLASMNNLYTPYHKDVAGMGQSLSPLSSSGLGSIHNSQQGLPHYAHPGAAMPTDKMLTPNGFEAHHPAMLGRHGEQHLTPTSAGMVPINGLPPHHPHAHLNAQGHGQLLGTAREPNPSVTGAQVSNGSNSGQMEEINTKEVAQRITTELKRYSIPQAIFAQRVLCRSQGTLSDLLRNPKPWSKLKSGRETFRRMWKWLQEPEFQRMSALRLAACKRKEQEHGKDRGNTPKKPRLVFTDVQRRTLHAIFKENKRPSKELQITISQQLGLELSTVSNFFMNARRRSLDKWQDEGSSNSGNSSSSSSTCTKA
Chain of Bile acid receptor (Homo sapiens) (Q96RI1 whole entry, looked up): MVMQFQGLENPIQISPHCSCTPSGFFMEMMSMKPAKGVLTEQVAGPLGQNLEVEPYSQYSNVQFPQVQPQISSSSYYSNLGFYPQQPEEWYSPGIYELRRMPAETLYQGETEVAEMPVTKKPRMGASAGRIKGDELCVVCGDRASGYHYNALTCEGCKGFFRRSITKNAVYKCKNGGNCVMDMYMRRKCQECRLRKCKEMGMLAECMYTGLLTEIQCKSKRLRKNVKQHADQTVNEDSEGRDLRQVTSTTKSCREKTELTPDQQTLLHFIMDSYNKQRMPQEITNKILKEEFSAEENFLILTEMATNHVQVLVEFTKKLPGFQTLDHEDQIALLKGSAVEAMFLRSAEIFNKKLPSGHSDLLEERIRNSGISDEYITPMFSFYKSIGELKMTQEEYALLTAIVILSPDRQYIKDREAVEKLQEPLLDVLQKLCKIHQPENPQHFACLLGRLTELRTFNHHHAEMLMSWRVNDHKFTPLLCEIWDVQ
Chain of Transcription factor E2F1 (Homo sapiens) (Q01094 whole entry, looked up): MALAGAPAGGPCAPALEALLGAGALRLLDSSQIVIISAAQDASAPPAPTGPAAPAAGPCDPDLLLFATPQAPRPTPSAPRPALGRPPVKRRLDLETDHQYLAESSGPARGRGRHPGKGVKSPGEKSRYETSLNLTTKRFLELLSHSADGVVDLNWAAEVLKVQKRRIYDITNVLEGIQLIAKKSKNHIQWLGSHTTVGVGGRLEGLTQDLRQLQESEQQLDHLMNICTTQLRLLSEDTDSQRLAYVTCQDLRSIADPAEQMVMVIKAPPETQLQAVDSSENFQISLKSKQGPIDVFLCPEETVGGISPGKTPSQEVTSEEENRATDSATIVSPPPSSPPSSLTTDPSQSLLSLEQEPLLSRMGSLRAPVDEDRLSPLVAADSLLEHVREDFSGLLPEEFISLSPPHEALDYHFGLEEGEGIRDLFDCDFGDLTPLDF
Chain of Heat shock factor protein 1 (Homo sapiens) (Q00613 whole entry, looked up, the tested form may be a part): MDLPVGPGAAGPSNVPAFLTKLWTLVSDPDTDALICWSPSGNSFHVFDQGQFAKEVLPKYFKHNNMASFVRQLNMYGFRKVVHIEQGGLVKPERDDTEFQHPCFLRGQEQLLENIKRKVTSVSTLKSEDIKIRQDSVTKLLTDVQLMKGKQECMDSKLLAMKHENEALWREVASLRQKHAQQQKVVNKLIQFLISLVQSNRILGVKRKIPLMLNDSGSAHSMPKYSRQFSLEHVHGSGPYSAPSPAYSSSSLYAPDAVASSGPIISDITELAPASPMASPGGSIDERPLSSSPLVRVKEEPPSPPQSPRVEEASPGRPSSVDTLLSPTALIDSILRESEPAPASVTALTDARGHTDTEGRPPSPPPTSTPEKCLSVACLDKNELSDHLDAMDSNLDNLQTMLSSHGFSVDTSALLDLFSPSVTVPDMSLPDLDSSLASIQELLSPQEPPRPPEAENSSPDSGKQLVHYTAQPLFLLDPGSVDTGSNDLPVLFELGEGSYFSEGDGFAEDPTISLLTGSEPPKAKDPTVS
Chain of Hypoxia-inducible factor 1-alpha (Homo sapiens) (Q16665 whole entry, looked up): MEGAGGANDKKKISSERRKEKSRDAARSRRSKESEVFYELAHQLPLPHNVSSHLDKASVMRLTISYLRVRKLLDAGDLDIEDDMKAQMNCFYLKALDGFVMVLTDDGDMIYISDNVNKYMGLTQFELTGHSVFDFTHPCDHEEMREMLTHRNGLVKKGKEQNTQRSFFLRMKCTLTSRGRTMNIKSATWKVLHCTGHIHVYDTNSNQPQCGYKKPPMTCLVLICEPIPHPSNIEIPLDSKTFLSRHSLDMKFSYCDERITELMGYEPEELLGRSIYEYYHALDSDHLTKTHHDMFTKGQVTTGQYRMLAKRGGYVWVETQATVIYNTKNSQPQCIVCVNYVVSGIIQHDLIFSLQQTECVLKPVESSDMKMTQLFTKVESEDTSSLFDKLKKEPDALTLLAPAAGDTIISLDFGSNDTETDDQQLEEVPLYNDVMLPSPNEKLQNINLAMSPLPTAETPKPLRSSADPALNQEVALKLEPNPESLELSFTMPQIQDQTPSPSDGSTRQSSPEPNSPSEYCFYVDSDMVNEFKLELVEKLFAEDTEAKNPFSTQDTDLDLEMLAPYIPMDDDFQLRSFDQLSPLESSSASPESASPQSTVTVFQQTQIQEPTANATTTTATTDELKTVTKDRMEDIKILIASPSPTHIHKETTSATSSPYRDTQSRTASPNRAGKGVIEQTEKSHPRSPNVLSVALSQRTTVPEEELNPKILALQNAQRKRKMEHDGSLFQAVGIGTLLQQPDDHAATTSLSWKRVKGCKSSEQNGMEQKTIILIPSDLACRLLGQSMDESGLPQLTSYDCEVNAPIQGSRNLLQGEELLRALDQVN

COc1ccccc1O
inactive: [1] | [2] | [3] | [4] | [5] | [6] | [7] | [8] | [9] | [10] | [11] | [12] | [13] | [14] | [15] | [16]

[Cl][Dy]([Cl])[Cl]
inactive: [1] | [3] | [17] | [4] | [5] | [6] | [7] | [8] | [9] | [10] | [11] | [18] | [12] | [13] | [19] | [20] | [14] | [15] | [16]
